Read-out in test [1]: Tissue Factor, F3 (gene 2152)
Briefly: BSK_CASM3C_TissueFactor: BioMAP Diversity Plus: CASM3C Assay for Tissue Factor Biomarker Activity (AID 2283052).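 Further: cell surface tissue factor protein level read by ELISA.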 Particulars: primary human coronary artery smooth muscle cells; actives raise or lower the signal.

Read-out in test [2]: Interferon-gamma inducible Protein 10 (IP10), CXCL10 (gene 3627)
Briefly: BSK_hDFCGF_IP10: BioMAP Diversity Plus: hDFCGF Assay for Interferon-gamma inducible Protein 10 (IP10) Biomarker Activity (AID 2283053). Particulars: primary human foreskin fibroblasts; actives raise or lower the signal. Summed up: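 Cells: human dermal foreskin fibroblasts. Exposure: 24 h post-dosing. Detection: IP-10 ELISA, with values expressed against DMSO controls and fitted in both directions.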

Read-out in test [3]: Urokinase-type plasminogen activator receptor (uPAR), PLAUR (gene 5329)
Briefly: BSK_CASM3C_uPAR: BioMAP Diversity Plus: CASM3C Assay for Urokinase-type plasminogen activator receptor (uPAR) Biomarker Activity (AID 2283054).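 Further: cell-surface uPAR protein level quantified by ELISA.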 Particulars: primary human coronary artery smooth muscle cells; actives raise or lower the signal.

Read-out in test [4]: Vascular cell adhesion molecule 1 (VCAM1), VCAM1 (gene 7412)
As to the kind of experiment: BSK_CASM3C_VCAM1: BioMAP Diversity Plus: CASM3C Assay for Vascular cell adhesion molecule 1 (VCAM1) Biomarker Activity (AID 2283055).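 Further: VCAM-1 protein level quantified by ELISA on the cells.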 To be noted: primary human coronary artery smooth muscle cells; actives raise or lower the signal.

Read-out in test [5]: Epidermal growth factor receptor (EGFR), EGFR (gene 1956)
Briefly: BSK_hDFCGF_EGFR: BioMAP Diversity Plus: hDFCGF Assay for Epidermal growth factor receptor (EGFR) Biomarker Activity (AID 2283057). To be noted: primary human foreskin fibroblasts; actives raise or lower the signal. The method, boiled down:
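Dosing human primary skin fibroblasts, then measuring surface EGFR by ELISA at 24 h, gives the endpoint; gains and losses relative to DMSO were fitted in both directions.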

Read-out in test [6]: Interleukin-8 (IL8), CXCL8 (gene 3576)
Briefly: BSK_hDFCGF_IL8: BioMAP Diversity Plus: hDFCGF Assay for Interleukin-8 (IL8) Biomarker Activity (AID 2283058). Particulars: primary human foreskin fibroblasts; actives raise or lower the signal. Summed up:
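hDFCGF human dermal fibroblasts; 24 h chemical exposure; IL-8 by ELISA; bidirectional curve fit vs DMSO baseline; gain or loss of signal scored.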

Test [7] is described as follows: BSK_hDFCGF_Proliferation: Cell Proliferation Assessment in the BioMAP Diversity Plus: hDFCGF Assay (AID 2283059).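 Further: curves fitted for both rise and fall of signal versus DMSO baseline.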 To be noted: primary human foreskin fibroblasts. Summed up: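 This proliferation readout used SRB total-protein staining of human foreskin fibroblasts […], normalized to DMSO with bidirectional curve fitting.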
Read-out in test [8]: Macrophage colony-stimulating factor (MCSF), CSF1 (gene 1435)
As to the kind of experiment: BSK_hDFCGF_MCSF: BioMAP Diversity Plus: hDFCGF Assay for Macrophage colony-stimulating factor (MCSF) Biomarker Activity (AID 2283060). Particulars: primary human foreskin fibroblasts; actives raise or lower the signal. The method, boiled down: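 Human foreskin primary fibroblasts were treated with test chemical for 24 h, and M-CSF was then measured by ELISA. Data were fitted bidirectionally against DMSO as the negative control and activity baseline.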

A short description of test [9]: BSK_hDFCGF_SRB: Viability Assessment in the BioMAP Diversity Plus: hDFCGF Assay (AID 2283061).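 Further: cells exposed to compound for 24 h before the read.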 To be noted: primary human foreskin fibroblasts. Summed up:
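Human foreskin primary fibroblasts were treated with compound and assessed 24 h after dosing. Total protein was measured by sulforhodamine B staining (0.1% SRB after 10% TCA fixation, 560 nm read) as a cytotoxicity marker, with bidirectional fitting against DMSO baseline.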

Read-out in test [10]: Collagen III, COL3A1 (gene 1281)
Briefly: BSK_hDFCGF_CollagenIII: BioMAP Diversity Plus: hDFCGF Assay for Collagen III Biomarker Activity (AID 2283056). Particulars: primary human foreskin fibroblasts; actives raise or lower the signal. Summed up:
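Human foreskin primary fibroblasts were exposed to test chemicals for 24 h, after which collagen III was quantified by ELISA. Activity was fitted bidirectionally against DMSO as negative control and baseline.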

SMILES strings stand for the structures. Where “and” joins values, the source holds several entries; their conditions need not be identical. Equal values may be shown once. The source holds several records for some structures; these can differ, active in one and inactive in another. Calls of active or inactive are those of the source. How the source made its calls: active means hit-call score of the fitted dose curve at least 0.9, where 1 is the maximum; inactive means score below 0.9.

For the compound `CCCCOC(=O)c1ccccc1C(=O)OCc1ccccc1`, the outcome in [1], in test [2], in test [3], in [4], in test [5] and in [6] was inactive. Also, the result in test [7] and in [9] was inactive. Besides, the AC50 in [8] is 11.8 µM (active).
In the case of `c1ccc2c(c1)oc1ccccc12`, the outcome in [1], in test [2], in test [3], in test [4], in test [5] and in test [6] was inactive. For the same compound, the result in test [7], in test [8] and in test [9] was inactive.
`C[N+](C)(C)CC1CO1` (configuration not stated): the outcome in [1], in [2], in test [3], in [4], in test [5] and in [6] was inactive. In addition, the outcome in [7], in test [8] and in [9] was inactive.
For `Cc1ccc(N)c(N)c1`, the outcome in test [1], in test [3], in [5], in [6], in [8] and in [9] was inactive. Further, the AC50 in [2] was 3.97 µM (active); in [4], 8.46 µM (active); in test [10], 6.88 µM (active); in test [7], 14.7 µM (active).
As to `CCNS(=O)(=O)C(F)(F)C(F)(F)C(F)(F)C(F)(F)C(F)(F)C(F)(F)C(F)(F)C(F)(F)F`, the outcome in test [1], in test [3], in [5] and in test [6] was inactive. Besides, the AC50 was 18 µM (active) and 20.9 µM (active) and 19.8 µM (active) in test [2]; 9.52 µM (active) and 11.7 µM (active) and 5.95 µM (active) in test [4]; 31.3 µM (active) and 48.5 µM (active) in test [5]; 55.1 µM (active) and 46.4 µM (active) in test [6]; 17.5 µM (active) and 14.4 µM (active) and 19.4 µM (active) in test [7]; 17 µM (active) and 22.2 µM (active) and 28.5 µM (active) in test [8]. For the same compound, in test [9], the AC50 is 28.8 µM (active) and 44.8 µM (active) and 47.8 µM (active).
Regarding `CCCCCCCCn1sccc1=O`, the AC50 in test [1] is 14.2 µM (active); in [2], 0.626 µM (active); in test [3], 11.5 µM (active); in [4], 9.3 µM (active); in [6] it was 1.62 µM (active); in test [7] it was 0.405 µM (active). The AC50 in [8] was 1.07 µM (active); in test [9], 1.73 µM (active). The result in test [5] was inactive.
As to `Cc1cc(N=Nc2ccccc2C)ccc1N`, the result in test [1], in test [3], in [4], in [5] and in [6] was inactive. Besides, the AC50 in [2] was 29.9 µM (active); in test [7], 9.37 µM (active); in test [8], 28.3 µM (active); in [9], 34.5 µM (active).
Consider `CN(C)[C@@H]1C(=O)C(C(N)=O)=C(O)[C@@]2(O)C(=O)C3=C(O)c4c(O)cccc4[C@@](C)(O)[C@H]3C[C@@H]12`, for which the result in test [1], in test [2], in [3], in test [4], in test [5] and in [6] was inactive. Further, the result in [8] and in test [9] was inactive. In addition, in [7], the AC50 is 22.9 µM (active).
Turning to `C[C@]12C=CC3=C4CCC(=O)C=C4CC[C@H]3[C@@H]1CC[C@@H]2O`, the result in test [1], in test [2], in test [3], in test [4], in [10] and in test [5] was inactive. Also, the result in test [6], in test [7], in [8] and in [9] was inactive.
For `COC(=O)Nc1nc2ccccc2[nH]1`, the result in test [1], in [2], in [4], in test [10], in test [5] and in test [6] was inactive. In addition, the outcome in test [8] and in test [9] was inactive. Besides, the AC50 in [3] is 9.38 µM (active); in test [7], 0.224 µM (active).
Regarding `CCCSC(=O)N(CCC)CCC`, the result in test [1], in test [2], in test [3], in [4], in test [5] and in [6] was inactive. In addition, the outcome in [7], in test [8] and in test [9] was inactive.
For `CCOC(=O)[C@]1(c2ccccc2)Oc2ccccc2[C@@H]1N`, the result in test [1], in test [3], in test [4] and in test [5] was inactive. In addition, the AC50 was 36.6 µM (active) in test [2]; 31.9 µM (active) in test [10]; 32.2 µM (active) in [6]; 17.8 µM (active) in test [7]; 28.4 µM (active) in test [8]; 26.9 µM (active) in test [9].
On to `COc1cc(C=O)cc2c1[C@H](COC(N)=O)[C@]1(OC(C)=O)ON2C[C@H]2[C@@H]1N2C(C)=O`, for which the AC50 in [1] is 4.87 µM (active); in [2] it was 1.19 µM (active); in test [3] it was 2.21 µM (active); in test [4], 4.5 µM (active); in [10], 0.788 µM (active); in [5] it was 31.2 nM (active). Further, the AC50 in test [6] was 2.73 µM (active); in [7], 0.0312 µM (active); in test [8], 1.08 µM (active); in [9], 2.45 µM (active).
In the case of `Nc1ccc([N+](=O)[O-])cc1`, the outcome in test [1], in test [2], in [3], in test [4], in test [10] and in test [5] was inactive. Further, the outcome in test [6], in test [8] and in [9] was inactive. In test [7], the AC50 was 20 µM (active).
On to `CN(C)c1ccc(C(=O)c2ccc(N(C)C)cc2)cc1`, for which the result in [1], in test [2], in [3], in test [4], in test [5] and in test [6] was inactive. For the same compound, the result in test [8] and in test [9] was inactive. Besides, the AC50 in [7] was 1.56 µM (active).
`ClCCOCCCl`: the result in test [1], in test [2], in test [3], in [4], in test [5] and in test [6] was inactive. The result in test [7], in test [8] and in test [9] was inactive.
`c1ccc(NNc2ccccc2)cc1`: the outcome in [1], in test [2], in test [3], in [4], in test [5] and in test [6] was inactive. Besides, the result in test [7], in test [8] and in test [9] was inactive.
Turning to `CC(C)(C)C(O)(CCc1ccc(Cl)cc1)Cn1cncn1` (configuration not stated), the outcome in [1], in test [2], in [3], in test [4], in [5] and in test [6] was inactive. In addition, the outcome in test [8] and in test [9] was inactive. The AC50 in test [7] is 0.299 µM (active).
As for `CNC(=O)Oc1cccc2c1OC(C)(C)C2`, the result in [1], in test [2], in test [3], in test [4], in test [5] and in test [6] was inactive. In addition, the outcome in test [7], in test [8] and in [9] was inactive.
In the case of `O=C1CCCO1`, the result in [1], in test [2], in test [3], in [4], in test [5] and in test [6] was inactive. For the same compound, the result in [7], in test [8] and in test [9] was inactive.
In the case of `N#CC(Br)(Br)C(N)=O`, the result in test [1], in test [2], in test [3], in test [4], in test [5] and in test [6] was inactive. The outcome in test [7], in [8] and in test [9] was inactive.

Values taken from PubChem BioAssay (EPA / NIEHS).
